Our source for the binding signal values is paper PMC10812921, “Transcriptional Coactivator BOB1 (OBF1, OCA-B) Modulates the Specificity of DNA Recognition by the POU-Domain Factors OCT1 and OCT2 in a Monomeric Configuration”.

In one experiment the target is POU1 (OCT1 POU domain) (human, UniProt P14859 260-458). The experiment can be described thus: EMSA-SELEX-seq; no BOB1; 20 mM Tris-HCl pH 7.6, 140 mM NaCl, 10% glycerol, 0.5 mM EDTA, 0.05% Triton X-100, 0.1 mg/mL BSA, 0.1 mg/mL poly(dI-dC), 5 mM DTT, room temperature, 20 min; high values mean tight binding. The note with it: protein: recombinant; dsDNA, one strand shown. In short, it runs like this: (§1)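 With or without 28 ng coactivator protein, 30 ng of tagged POU-domain protein was combined with 300 ng of a PCR-amplified double-stranded random 35-nt library in 20 μL Tris–HCl pH 7.6 binding buffer for 20 min at RT. The protein came from E. coli BL21 and had been purified under denaturing conditions and renatured. Four rounds of cutting complex bands from native 6% PAGE, elution and PCR amplification preceded Illumina sequencing. The binding preference figure is the percentage of sequenced 8-mers matching a motif pattern.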
Chain of POU1 (OCT1 POU domain) (P14859 260-458): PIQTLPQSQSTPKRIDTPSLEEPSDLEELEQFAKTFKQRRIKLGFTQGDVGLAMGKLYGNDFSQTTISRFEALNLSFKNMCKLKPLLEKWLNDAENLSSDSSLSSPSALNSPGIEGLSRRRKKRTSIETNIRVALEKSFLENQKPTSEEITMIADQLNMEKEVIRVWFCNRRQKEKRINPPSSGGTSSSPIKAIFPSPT

A further experiment has as its target T1, POU2 (OCT2 POU domain) (human, UniProt P09086 175-386).
T1 sequence: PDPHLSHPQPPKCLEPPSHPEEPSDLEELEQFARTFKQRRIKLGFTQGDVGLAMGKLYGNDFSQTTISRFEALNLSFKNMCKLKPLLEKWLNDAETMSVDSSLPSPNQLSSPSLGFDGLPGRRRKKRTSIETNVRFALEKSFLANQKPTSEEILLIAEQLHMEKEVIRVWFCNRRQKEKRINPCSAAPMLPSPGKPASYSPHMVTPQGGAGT
The experiment is described as above. To be noted: protein: recombinant; dsDNA, one strand shown. An outline of the steps:
as §1

Experiment [1] has as its target POU1 (OCT1 POU domain);BOB1 (OBF1, OCA-B) (human;human, UniProt P14859;Q16633 260-458;1-256, |). Description: EMSA-SELEX-seq; with BOB1 (ternary complex band); 20 mM Tris-HCl pH 7.6, 140 mM NaCl, 10% glycerol, 0.5 mM EDTA, 0.05% Triton X-100, 0.1 mg/mL BSA, 0.1 mg/mL poly(dI-dC), 5 mM DTT, room temperature, 20 min; high values mean tight binding. To be noted: protein: recombinant;recombinant; copies: 1;1; dsDNA, one strand shown. An outline of the steps:
as §1

In experiment [2] the target is T2, POU2 (OCT2 POU domain);BOB1 (OBF1, OCA-B) (human;human, UniProt P09086;Q16633 175-386;1-256, |).
T2 sequence 1: T1 sequence
T2 sequence 2: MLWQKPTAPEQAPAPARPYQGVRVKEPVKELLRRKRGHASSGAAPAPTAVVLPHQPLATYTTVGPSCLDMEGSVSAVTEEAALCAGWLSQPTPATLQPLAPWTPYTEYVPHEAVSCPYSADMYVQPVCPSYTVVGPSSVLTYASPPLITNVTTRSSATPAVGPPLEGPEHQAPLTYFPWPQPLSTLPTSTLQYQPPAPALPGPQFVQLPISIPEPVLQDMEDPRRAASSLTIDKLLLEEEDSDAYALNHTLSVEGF
The experiment is described as above. The note with it: protein: recombinant;recombinant; copies: 1;1; dsDNA, one strand shown. An outline of the steps: as §1

On to ATGGAAAC, for which the binding signal with POU1 (OCT1 POU domain) was 0.0805 % of ANNNNAAN 8-mers; with POU2 (OCT2 POU domain) it was 0.0616 % of ANNNNAAN 8-mers; in experiment [1], 0.11 % of ANNNNAAN 8-mers; in experiment [2] it was 0.066 % of ANNNNAAN 8-mers.
For ATATCAAC, in that order: 0.0481 % of ANNNNAAN 8-mers, 0.0449 % of ANNNNAAN 8-mers, 0.0367 % of ANNNNAAN 8-mers and 0.0471 % of ANNNNAAN 8-mers.
For ATAATAAA, in that order: 0.194 % of ANNNNAAN 8-mers, 0.251 % of ANNNNAAN 8-mers, 0.117 % of ANNNNAAN 8-mers and 0.0999 % of ANNNNAAN 8-mers.
As for AGACCAAT, the binding signal is 0.0275 % of ANNNNAAN 8-mers with POU1 (OCT1 POU domain), 0.0219 % of ANNNNAAN 8-mers with POU2 (OCT2 POU domain), 0.0261 % of ANNNNAAN 8-mers in experiment [1] and 0.033 % of ANNNNAAN 8-mers in experiment [2].
In the case of AGTGAAAA, the binding signal with POU1 (OCT1 POU domain) was 0.0698 % of ANNNNAAN 8-mers; in the experiment with POU2 (OCT2 POU domain) it was 0.0685 % of ANNNNAAN 8-mers; in experiment [1], 0.0956 % of ANNNNAAN 8-mers; in experiment [2] it was 0.0685 % of ANNNNAAN 8-mers.
In the case of ATGTGAAT, the binding signal was 0.138 % of ANNNNAAN 8-mers with POU1 (OCT1 POU domain), 0.158 % of ANNNNAAN 8-mers with POU2 (OCT2 POU domain), 0.0921 % of ANNNNAAN 8-mers in experiment [1] and 0.134 % of ANNNNAAN 8-mers in experiment [2].
For ACTCCAAA, in that order: 0.0259 % of ANNNNAAN 8-mers, 0.0219 % of ANNNNAAN 8-mers, 0.0277 % of ANNNNAAN 8-mers and 0.0149 % of ANNNNAAN 8-mers.
For AATCAAAC, in that order: 0.0526 % of ANNNNAAN 8-mers, 0.057 % of ANNNNAAN 8-mers, 0.0765 % of ANNNNAAN 8-mers and 0.0405 % of ANNNNAAN 8-mers.
For AGGATAAG, in that order: 0.0496 % of ANNNNAAN 8-mers, 0.0558 % of ANNNNAAN 8-mers, 0.0523 % of ANNNNAAN 8-mers and 0.0479 % of ANNNNAAN 8-mers.
For the sequence ACGCGAAT, the binding signal with POU1 (OCT1 POU domain) is 0.0389 % of ANNNNAAN 8-mers; with POU2 (OCT2 POU domain), 0.0512 % of ANNNNAAN 8-mers; in experiment [1], 0.0336 % of ANNNNAAN 8-mers; in experiment [2] it was 0.0371 % of ANNNNAAN 8-mers.
The corresponding values for ATCGAAAA are 0.0511 % of ANNNNAAN 8-mers, 0.0564 % of ANNNNAAN 8-mers, 0.0441 % of ANNNNAAN 8-mers and 0.0454 % of ANNNNAAN 8-mers.
The corresponding values for ACCCAAAT are 0.0477 % of ANNNNAAN 8-mers, 0.0391 % of ANNNNAAN 8-mers, 0.0753 % of ANNNNAAN 8-mers and 0.0355 % of ANNNNAAN 8-mers.
For AACAAAAT, in that order: 0.119 % of ANNNNAAN 8-mers, 0.0926 % of ANNNNAAN 8-mers, 0.14 % of ANNNNAAN 8-mers and 0.0982 % of ANNNNAAN 8-mers.
Consider AATCTAAT, for which the binding signal in the experiment with POU1 (OCT1 POU domain) was 0.116 % of ANNNNAAN 8-mers; in the experiment with POU2 (OCT2 POU domain), 0.143 % of ANNNNAAN 8-mers; in experiment [1] it was 0.0972 % of ANNNNAAN 8-mers; in experiment [2] it was 0.0949 % of ANNNNAAN 8-mers.
The corresponding values for AAGGAAAC are 0.0385 % of ANNNNAAN 8-mers, 0.0403 % of ANNNNAAN 8-mers, 0.0511 % of ANNNNAAN 8-mers and 0.038 % of ANNNNAAN 8-mers.
Turning to ACGCTAAA, the binding signal is 0.0305 % of ANNNNAAN 8-mers with POU1 (OCT1 POU domain), 0.0391 % of ANNNNAAN 8-mers in the experiment with POU2 (OCT2 POU domain), 0.0281 % of ANNNNAAN 8-mers in experiment [1] and 0.0322 % of ANNNNAAN 8-mers in experiment [2].
The corresponding values for ACTGCAAG are 0.0133 % of ANNNNAAN 8-mers, 0.0144 % of ANNNNAAN 8-mers, 0.016 % of ANNNNAAN 8-mers and 0.0107 % of ANNNNAAN 8-mers.
For ATCCAAAC, in that order: 0.0233 % of ANNNNAAN 8-mers, 0.0178 % of ANNNNAAN 8-mers, 0.0343 % of ANNNNAAN 8-mers and 0.0264 % of ANNNNAAN 8-mers.
The corresponding values for AGAGGAAG are 0.0358 % of ANNNNAAN 8-mers, 0.0432 % of ANNNNAAN 8-mers, 0.0441 % of ANNNNAAN 8-mers and 0.0413 % of ANNNNAAN 8-mers.
For ACAAGAAC, the binding signal is 0.0214 % of ANNNNAAN 8-mers with POU1 (OCT1 POU domain), 0.0201 % of ANNNNAAN 8-mers in the experiment with POU2 (OCT2 POU domain), 0.0144 % of ANNNNAAN 8-mers in experiment [1] and 0.0297 % of ANNNNAAN 8-mers in experiment [2].
With AAGGTAAT, the binding signal with POU1 (OCT1 POU domain) was 0.122 % of ANNNNAAN 8-mers; with POU2 (OCT2 POU domain), 0.163 % of ANNNNAAN 8-mers; in experiment [1], 0.0925 % of ANNNNAAN 8-mers; in experiment [2] it was 0.128 % of ANNNNAAN 8-mers.
On to AATTAAAT, for which the binding signal with POU1 (OCT1 POU domain) is 0.333 % of ANNNNAAN 8-mers; in the experiment with POU2 (OCT2 POU domain), 0.39 % of ANNNNAAN 8-mers; in experiment [1] it was 0.19 % of ANNNNAAN 8-mers; in experiment [2], 0.173 % of ANNNNAAN 8-mers.
For ACGAAAAA, in that order: 0.0431 % of ANNNNAAN 8-mers, 0.0409 % of ANNNNAAN 8-mers, 0.0578 % of ANNNNAAN 8-mers and 0.0355 % of ANNNNAAN 8-mers.
For AGTCCAAG, in that order: 0.0236 % of ANNNNAAN 8-mers, 0.0253 % of ANNNNAAN 8-mers, 0.0261 % of ANNNNAAN 8-mers and 0.0215 % of ANNNNAAN 8-mers.
For ACTGGAAA, the binding signal with POU1 (OCT1 POU domain) was 0.0362 % of ANNNNAAN 8-mers; with POU2 (OCT2 POU domain) it was 0.0328 % of ANNNNAAN 8-mers; in experiment [1] it was 0.0375 % of ANNNNAAN 8-mers; in experiment [2], 0.0429 % of ANNNNAAN 8-mers.
The corresponding values for AGTGGAAA are 0.0542 % of ANNNNAAN 8-mers, 0.0512 % of ANNNNAAN 8-mers, 0.0718 % of ANNNNAAN 8-mers and 0.052 % of ANNNNAAN 8-mers.
For ACTGAAAT, in that order: 0.0522 % of ANNNNAAN 8-mers, 0.0639 % of ANNNNAAN 8-mers, 0.0472 % of ANNNNAAN 8-mers and 0.0495 % of ANNNNAAN 8-mers.
For ATTGCAAG, in that order: 0.0271 % of ANNNNAAN 8-mers, 0.0397 % of ANNNNAAN 8-mers, 0.0336 % of ANNNNAAN 8-mers and 0.0363 % of ANNNNAAN 8-mers.
For ATCGTAAA, the binding signal with POU1 (OCT1 POU domain) is 0.0553 % of ANNNNAAN 8-mers; in the experiment with POU2 (OCT2 POU domain), 0.0552 % of ANNNNAAN 8-mers; in experiment [1], 0.0531 % of ANNNNAAN 8-mers; in experiment [2], 0.0471 % of ANNNNAAN 8-mers.
For AATAAAAG, in that order: 0.106 % of ANNNNAAN 8-mers, 0.121 % of ANNNNAAN 8-mers, 0.118 % of ANNNNAAN 8-mers and 0.101 % of ANNNNAAN 8-mers.
For AATAAAAA, in that order: 0.137 % of ANNNNAAN 8-mers, 0.132 % of ANNNNAAN 8-mers, 0.125 % of ANNNNAAN 8-mers and 0.0958 % of ANNNNAAN 8-mers.
The corresponding values for AGGCTAAG are 0.0362 % of ANNNNAAN 8-mers, 0.0414 % of ANNNNAAN 8-mers, 0.0312 % of ANNNNAAN 8-mers and 0.0446 % of ANNNNAAN 8-mers.
